According to PubChem BioAssay AID602475 (National Center for Advancing Translational Sciences (NCATS), 2012):
Records with an inconclusive call do not appear. Values without a mark were called inactive. Activity calls are given as the source filed them. Calls follow the shape of the dose curve; as a rule, active = well fitted inhibition curve with a large enough effect; inconclusive = small, poorly fitted or top-dose-only effect; inactive = no such curve, though single readings can be large or run the other way.

What follows are compounds tested against Luciferin 4-monooxygenase (Photinus pyralis) (UniProt P08659) (assay: FLuc inhibitory activity for the follow-up compounds in a biochemical assay with an in-house formulation of detection reagent). Settings: purified FLuc, luminescence; series mostly up to 25.6 µM; activity change, negative = inhibition: at the top concentration.
Sequence of Luciferin 4-monooxygenase (Photinus pyralis) (P08659 whole entry, looked up): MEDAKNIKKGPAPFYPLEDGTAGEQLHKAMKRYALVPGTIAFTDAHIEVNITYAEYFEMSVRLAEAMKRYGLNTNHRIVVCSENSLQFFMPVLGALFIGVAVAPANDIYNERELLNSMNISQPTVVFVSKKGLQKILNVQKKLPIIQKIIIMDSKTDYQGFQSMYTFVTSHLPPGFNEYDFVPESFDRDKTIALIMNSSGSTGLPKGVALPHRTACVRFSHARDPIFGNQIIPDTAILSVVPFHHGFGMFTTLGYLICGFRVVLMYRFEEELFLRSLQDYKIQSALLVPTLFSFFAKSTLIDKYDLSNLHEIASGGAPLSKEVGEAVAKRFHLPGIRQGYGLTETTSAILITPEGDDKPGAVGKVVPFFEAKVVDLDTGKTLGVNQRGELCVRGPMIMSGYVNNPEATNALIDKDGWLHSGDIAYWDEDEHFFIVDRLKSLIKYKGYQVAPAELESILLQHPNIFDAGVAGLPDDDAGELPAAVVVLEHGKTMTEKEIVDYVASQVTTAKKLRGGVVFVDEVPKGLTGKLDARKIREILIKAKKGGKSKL
Source text: NCGC Assay Overview: Firefly (Photinus pyralis) luciferase is one of the most commonly used transcriptional reporters. It is considered one of the more dynamically responsive reporters - that is, responsive to changes in reporter transcription - as it requires no post-translational modifications and is enzymatically active directly after protein synthesis (Wood, 1998). With no endogenous expression in mammalian cells and without the requirement of external excitation, it offers very little background signal, thus generally providing excellent signal to background for most assays. Previous profiling work to determine the prevalence of compounds that affect FLuc enzymatic activity (PubChem AID 411) identified that ~3% of the MLSMR library (then at ~72K) inhibited FLuc (Auld et al., 2008). […] Of the compounds identified in this profile that inhibited FLuc, 151 compounds were selected for further analysis, in an effort to better understand their mode of inhibiting FLuc. The assay described here was to determine the activity of the compounds in a FLuc assay that used an in-house formulation of detection reagent.
NCGC Assay Protocol Summary: Reagents: 300mM Tris-HCl, 300mM Trizma base, 300mM MgCl, 1% Triton-X100, 5mM DTT, 500uM Coenzyme A trilithium salt (Sigma #C3019),450uM ATP (Sigma #A7699), 1mM D-luciferin sodium salt monohydrate (Biosynth #L8240); 10nM P. pyralis luciferase (Sigma #L9506) Control compounds used were two known firefly luciferase inhibitors (3-(5-(3-chlorophenyl)-1,2,4-oxadiazol-3-yl)benzoic acid and 5-(2-fluorophenyl)-3-phenyl-1,2,4-oxadiazole), and DMSO. Assay Summary: Six microliters of buffer containing firefly luciferase (final concentrations: 50mM Tris acetate, 10nM P. pyralis luciferase) are dispensed into each well of a Greiner white, solid-bottom 1536-well format plate using a flying reagent dispenser (FRD). These assay plates were then treated with 23nL of compound or DMSO using a Kalypsys pin tool, which allows for delivery of a 12-point intraplate titration of each compound to the assay plate (quantitative HTS), with final compound concentrations ranging from approximately ~25uM to 0.1nM. Three microliters of 3X in-house detection reagent was then delivered by FRD to each well (final concentrations in assay: 300mM Tris-HCl, 300mM Trizma base, 300mM MgCl, 1% Triton-X100, 5mM DTT, 500uM Coenzyme A trilithium salt, 450uM ATP, 1mM D-luciferin sodium salt monohydrate). Luciferase activity was then measured using a ViewLux CCD imager (PerkinElmer), with an average exposure time of 2-30 seconds (2X binning, medium/high gain).
`O=C(O)c1ccc(NC(=O)c2ccccc2NC(=O)c2ccccc2Cl)cc1` was tested, and the “activity change, negative = inhibition” value was -9.72%. With `COc1ccc2nc(NC(=O)CCc3nc(-c4ccccc4F)no3)sc2c1` the Potency was 6.94 µM (active). For `O=C(Nc1ccccc1C(=O)O)c1cc(S(=O)(=O)NCc2ccccc2)ccc1Cl`, the “activity change, negative = inhibition” value was -17.5%. In the case of `CCOc1ccc2nc(NC(=O)Cc3cccs3)sc2c1`, the “activity change, negative = inhibition” value is reported as -13.3%. With `COc1ccccc1C(=O)Nc1ccc(C(=O)O)cc1` the “activity change, negative = inhibition” value was -16.7%. `COc1ccc(C(=O)Nc2ccccc2C(=O)N/N=C/c2ccc(O)c(OC)c2)cc1` was tested, and the Potency was 0.011 µM (active). For `COc1ccc(CC(=O)Nc2ccc(-c3nc4ccccc4s3)c(C)c2)cc1`, the Potency was 11 µM (active). `COc1cc(OC)cc(C(=O)Nc2ccc(-c3nc4ccccc4s3)c(C)c2)c1` was tested, and the “activity change, negative = inhibition” value was -18.6%. For `O=C(O)c1ccccc1NC(=O)c1ccccc1Nc1ccccc1`, the “activity change, negative = inhibition” value was -3.26%. With `Cc1ccc(C(=O)Nc2ccc(C(=O)O)cc2)cc1S(=O)(=O)Nc1ccccc1` the “activity change, negative = inhibition” value was -13.9%. For `O=C(Nc1ccccc1C(=O)O)c1cc(S(=O)(=O)Nc2cccc(F)c2)ccc1Cl`, the “activity change, negative = inhibition” value was -17.3%. For `O=C(Nc1ccccc1C(=O)O)c1cccc(NC(=O)c2ccccc2Cl)c1`, the “activity change, negative = inhibition” value was -26.1%. `O=C(Nc1ccccc1C(=O)O)c1cccc(NC(=O)c2ccccc2Br)c1` was tested, and the “activity change, negative = inhibition” value was -2.39%. For `Cc1cccc(NS(=O)(=O)c2cccc(C(=O)Nc3cccc(C(=O)O)c3)c2)c1`, the “activity change, negative = inhibition” value was 8.12%. For `Cc1ccc2sc(-c3ccc(N)cc3)nc2c1`, the Potency was 6.19 µM (active). With `Cc1ccc(C(=O)Nc2cccc(C(=O)O)c2)cc1S(=O)(=O)N1CCCC1` the “activity change, negative = inhibition” value was -19.5%. In the case of `O=C(Nc1ccccc1C(=O)O)c1cccc(S(=O)(=O)N2CCCC2)c1`, the “activity change, negative = inhibition” value is reported as -18.7%. `O=C(Nc1ccccc1C(=O)O)c1ccccc1` was tested, and the “activity change, negative = inhibition” value was -24%. In the case of `C/C(=N\NC(=O)c1ccccc1NC(=O)c1ccc(Cl)cc1)c1ccncc1`, the Potency is reported as 1.1 µM (active). `COc1ccc(-c2nc3ccccc3s2)cc1O` was tested, and the Potency was 2.46 µM (active). With `Cc1ccc(C(=O)O/N=C(\N)c2ccccn2)cc1` the Potency was 0.0619 µM (active). `O=C(Nc1cccc(-c2nc3ccccc3s2)c1)c1cc(-n2cnnc2)ccc1Cl` was tested, and the “activity change, negative = inhibition” value was 12.7%. For `COc1ccc2nc(NC(=O)c3ccc(S(=O)(=O)N4CCCC(C)C4)cc3)sc2c1` (stereo not given), the “activity change, negative = inhibition” value was -0.118%. With `O=C(O)c1cccc(NC(=O)c2ccc(COc3ccc(Cl)cc3)cc2)c1` the “activity change, negative = inhibition” value was 7.3%. For `COc1ccc(C(=O)Nc2cccc(C(=O)O)c2)cc1S(=O)(=O)N1CCCC1`, the “activity change, negative = inhibition” value was -14%. With `O=C(Nc1ccccc1C(=O)O)c1ccc(NC(=O)C2CC2)cc1` the Potency was 7.79 µM (active). With `COc1ccc2nc(NC(=O)C3CCN(S(=O)(=O)c4cccnc4)CC3)sc2c1` the “activity change, negative = inhibition” value was 26.7%. For `O=C(O)c1cccc(NC(=O)c2cccc(S(=O)(=O)N3CCc4ccccc4C3)c2)c1`, the “activity change, negative = inhibition” value was -8.2%. In the case of `Cc1ccc(S(=O)(=O)N2CCN(C(=O)c3ccccc3-c3nc4ccccc4s3)CC2)c(C)c1`, the “activity change, negative = inhibition” value is reported as 15.4%. In the case of `Cc1c(NC(=O)c2cccs2)cccc1-c1nc2ccccc2s1`, the “activity change, negative = inhibition” value is reported as -9.6%. In the case of `Cc1ccc2nc(-c3ccc(N)cc3)sc2c1`, the Potency is reported as 4.91 µM (active). With `CC(C)(C)C(=O)Nc1ccc(-c2nc3ccccc3s2)cc1` the Potency was 0.0219 µM (active). With `Nc1cccc(-c2nc3ccc(N)cc3s2)c1` the Potency was 3.9 µM (active). For `CN(C)S(=O)(=O)c1ccc(C(=O)Nc2cccc(C(=O)O)c2)cc1`, the “activity change, negative = inhibition” value was -9.26%. For `O=C(O)c1ccc(NC(=O)c2ccccc2NC(=O)c2ccccc2Br)cc1`, the “activity change, negative = inhibition” value was -14%. `O=C(Cc1ccc(Cl)cc1)Nc1cccc(C(=O)Nc2ccccc2C(=O)O)c1` was tested, and the “activity change, negative = inhibition” value was 9.02%. `COc1cc(OC)cc(C(=O)Nc2ccccc2-c2nc3ccccc3s2)c1` was tested, and the “activity change, negative = inhibition” value was -6.18%. With `COc1cc(OC)cc(-c2nc3ccccc3s2)c1` the “activity change, negative = inhibition” value was -24%. In the case of `CCn1c(C)nc2cc(-c3nc4n(n3)Cc3ccccc3-4)ccc21`, the Potency is reported as 0.155 µM (active). With `Nc1ccc(-c2nc3ccc(C(=O)O)cc3s2)cc1` the Potency was 5.51 µM (active).
